Reference: PubChem BioAssay (NCATS)
Inconclusive results are not listed. Where a call stands in place of a potency, no number is given. The source made the active and inactive calls. Calls follow the shape of the dose curve; as a rule, active = well fitted cell-killing curve with a large enough effect; inconclusive = small, poorly fitted or top-dose-only effect; inactive = flat fitted curve, though single readings scatter.

Assay: Cellular viability qHTS for adrenocortical cancer (ACC) cell line SW-13 (AID 1963989); also: nearly all actives have a fitted effect of over 65% in size;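 as to activity (max response): cells grown in serum-free medium with ITS supplement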
Conditions: SW-13 ACC cells viability, CellTiter-Glo, 48 h; activity (max response): active compounds read low
In short: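 Luminescent ATP read-out (CellTiter-Glo, 20 min at room temperature) measured metabolically competent SW-13 cells after 48 h compound treatment. Final concentrations spanned up to 46 uM; bortezomib served as positive control.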
Potency is read from the fitted curve at half-maximal effect.

SMILES	Potency	activity (max response)
C=CCNc1c(O)cc2c(O)c1C[C@@H](C)C[C@H](OC)[C@H](O)[C@@H](C)/C=C(/C)[C@H](OC(N)=O)[C@@H](OC)/C=C\C=C(\C)C(=O)N2	3.16 µM (active)	–
Oc1cc(O)c2c(c1)O[C@H](c1ccc(O)c(O)c1)[C@H](O)C2	–	11.2% (inactive)
NCCCC[C@H](N[C@@H](CCc1ccccc1)C(=O)O)C(=O)N1CCC[C@H]1C(=O)O	–	4.67% (inactive)
CCCC(=O)Nc1ccc(OCC(O)CNC(C)C)c(C(C)=O)c1 (centres undefined)	–	0.0374% (inactive)

Assay: Cellular viability qHTS for adrenocortical cancer (ACC) cell line NCI-H295R (AID 1963990); also: nearly all actives have a fitted effect of over 60% in size
Conditions: CellTiter-Glo ATP luminescence, 48 h; series mostly up to 46.1 µM
In short: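 IC50 and maximal efficacy derive from four-parameter logistic modelling of titration curves, with reads scaled between DMSO-only wells (0%) and doxorubicin hydrochloride (100% inhibition). Compounds spanned up to 46 uM over 48 h.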

SMILES	Potency	activity change, negative = viability loss
Cc1[nH]nc2ncc(C(=O)N3CCC[C@H]3c3ccc(Cl)cc3)cc12	inactive	–
Cn1c(NC[C@@H](N)Cc2ccccc2)nc(-c2ccncc2)c(-c2ccc3ccccc3c2)c1=O	31.6 µM (active)	–
O=C(c1ccccc1)c1ccccc1	inactive	–
Cc1[nH]c(/C=C2\C(=O)Nc3ccc(S(=O)(=O)N(C)c4cccc(Cl)c4)cc32)c(C)c1C(=O)N1CCN(C)CC1	14.1 µM (active)	–
CN1[C@@H]2CC[C@H]1CC(NC(=O)n1c(=O)[nH]c3ccccc31)C2 (some centres undefined)	inactive	–
COc1ccc(S(=O)(=O)N(C(C)=O)c2ccccc2/C=C/c2cc[n+]([O-])cc2)cc1	1.41 µM (active)	–
COc1cc(-c2ccc(=O)[nH]n2)ccc1OC(F)F	inactive	–
O=C(O)/C=C(\CC(=O)O)C(=O)O	inactive	–
C[C@]12CC[C@@H]3c4ccc(O)cc4CC[C@H]3[C@@H]1CC[C@@H]2OC(=O)CCC1CCCC1	inactive	–
CC(C)c1cc(CNc2nc(Nc3cc(C4CC4)[nH]n3)cc(N3CCN(C)CC3)n2)on1	1.58 µM (active)	–
O=C1OC(COc2ccccc2[N+](=O)[O-])CC1Cc1ccccc1 (centres undefined)	inactive	–
FC(F)(F)c1ccc(CNc2ccc(Cc3c[nH]c4ncccc34)cn2)cc1	11.2 µM (active)	–
C/C=C/C/C=C/CCC(=O)[C@H]1O[C@H]1C(N)=O	20 µM (active)	–
CC(C)(O)c1ccccc1CC[C@@H](SCC1(CC(=O)O)CC1)c1cccc(/C=C/c2ccc3ccc(Cl)cc3n2)c1	inactive	–
C[N+]1(C)CCC(=C(c2ccccc2)c2ccccc2)CC1	inactive	–
CCN1C(=O)CNc2ncc(-c3ccc(-c4ncn[nH]4)nc3C)nc21	10 µM (active)	–
CCN(CC)CCCC(C)Nc1c2ccc(Cl)cc2nc2ccc(OC)cc12 (centres undefined)	14.1 µM (active)	–
C#Cc1ccc(-c2ccccc2F)cc1	inactive	–
Cn1cc(-c2cc(Oc3cc(F)c(NC(=O)C4(C(=O)Nc5ccccc5)CC4)cc3F)ccn2)cn1	28.2 µM (active)	–
CCn1c(=O)c(-c2ccc(Cl)cc2Cl)cc2cnc(Nc3ccc(N4CCNCC4)c(F)c3)nc21	inactive	–

SMILES	Potency	activity change, negative = viability loss
CN1[C@@H]2CCC[C@H]1CC(NC(=O)c1nn(C)c3ccccc13)C2 (some centres undefined)	inactive	–
CNC(=O)[C@H](Cc1c[nH]c2ccccc12)NC(=O)[C@@H](CC(=O)NO)CC(C)C	inactive	–
C[C@]12C=CC(=O)C=C1[C@@H](F)C[C@@H]1[C@@H]2[C@@H](O)C[C@@]2(C)[C@H]1CC[C@]2(O)C(=O)CO	inactive	–
Cc1ccc(S(=O)(=O)Cc2nc(-c3ccc(C(=O)NCc4cccnc4)cc3)oc2C)cc1	0.0501 µM (active)	–
COc1c2occc2c(OC)c2c(=O)cc(C)oc12	inactive	–
O=C(O)Cc1cccc(-c2cc(CCCCCCc3ccc(O[C@H]4O[C@H](CO)[C@@H](O)[C@H](O)[C@@H]4O)c(-c4cccc(CC(=O)O)c4)c3)ccc2O[C@H]2O[C@H](CO)[C@@H](O)[C@H](O)[C@@H]2O)c1	–	-4.2% [at 0.587 µM] (inactive)
Nc1ncnc2c1ncn2[C@@H]1O[C@H](CO)C[C@H]1O	15.8 µM (active)	–
COCc1c(-c2ccc(NC(=O)Nc3cc(C(F)(F)F)ccc3F)c(F)c2)c2c(N)ncnn2c1CN1CCOCC1	inactive	–
CCCCNc1ncc2c(-c3ccc(CN4CCN(C)CC4)cc3)cn(C3CCC(O)CC3)c2n1 (centres undefined)	6.31 µM (active)	–
CCN1CCN(Cc2ccc(Nc3ncc(F)c(-c4cc(F)c5nc(C)n(C(C)C)c5c4)n3)nc2)CC1	4.47 µM (active)	–
CN1C(CCl)Nc2cc(Cl)c(S(N)(=O)=O)cc2S1(=O)=O (centres undefined)	inactive	–
COc1cccc(Nc2ncnn3ccc(CN4CC[C@@H](N)[C@H](O)C4)c23)c1	inactive	–
C=CC(=O)Nc1cc(Nc2nccc(-c3cn(C)c4ccccc34)n2)c(OC)cc1N(C)CCN(C)C	3.98 µM (active)	–
C=C1C(=O)O[C@H]2C[C@H](C)C(/C=C/C(C)=O)=CC[C@H]12	7.94 µM (active)	–
CC(C(=O)O)c1ccc(C(=O)c2ccccc2)s1 (centres undefined)	inactive	–
O=C(Nc1ccc2[nH]nc(-c3ccncc3)c2c1)[C@@H]1CCN(CC(=O)N2CCN(c3ccc(-c4ncccn4)cc3)CC2)C1	inactive	–
C=CCNc1c(O)cc2c(O)c1C[C@@H](C)C[C@H](OC)[C@H](O)[C@@H](C)/C=C(/C)[C@H](OC(N)=O)[C@@H](OC)/C=C\C=C(\C)C(=O)N2	10 µM (active)	–
Oc1cc(O)c2c(c1)O[C@H](c1ccc(O)c(O)c1)[C@H](O)C2	inactive	–
NCCCC[C@H](N[C@@H](CCc1ccccc1)C(=O)O)C(=O)N1CCC[C@H]1C(=O)O	inactive	–
CCCC(=O)Nc1ccc(OCC(O)CNC(C)C)c(C(C)=O)c1 (centres undefined)	inactive	–
